± gives the standard deviation of the averaged measurements.
tested on: CHON-002; assay: nucleolar normality score relative to DMSO (fraction of DMSO control); RPE1 is a non-cancer human cell line; higher = more normal nucleoli (less nucleolar stress)
Description: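 Selected screen hits were validated in hTERT lines (BJ5TA, CHON-002, RPE1) and cancer lines (DLD1, HCT116). Cells were immunostained for nucleolin and UBF and the nucleolar normality score was measured per field of view, with 4 fields per drug. Scores are normalized to each cell line's own DMSO control. Dose and time are not stated for this panel.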

| SMILES | nucleolar normality score |
| --- | --- |
| Cc1cnc(CNC(=O)c2c(=O)c3ccc(N4CCCN(C)CC4)nc3n3c2sc2ccccc23)cn1 | 0.487 ± 0.11 |
| CC(C)c1c2cc(-c3ccnc(NC4CCC(NC5CCOCC5)CC4)n3)ccc2nn1C (configuration not stated) | 0.281 ± 0.015 |
| CC(C)c1cc(C(=O)N2Cc3ccc(CN4CCN(C)CC4)cc3C2)c(O)cc1O [Onalespib] | 0.383 ± 0.023 |
| CN1CC[C@H](c2c(O)cc(O)c3c(=O)cc(-c4ccccc4Cl)oc23)[C@H](O)C1 [Flavopiridol] | 0.181 ± 0.013 |
| COC[C@H](NC(=O)c1cnc(C)s1)C(=O)N[C@@H](COC)C(=O)N[C@@H](Cc1ccccc1)C(=O)[C@@]1(C)CO1 [Oprozomib] | 0.548 ± 0.036 |
| CC(C)n1nc(-c2ccc3oc(N)nc3c2)c2c(N)ncnc21 [Sapanisertib] | 0.4 ± 0.023 |
| CN(C)CCNC(=O)c1cccn2c(=O)c3cc4ccccc4cc3nc12 | 0.0829 ± 0.03 |
| CCc1cnn2c(NCc3ccc[n+]([O-])c3)cc(N3CCCC[C@H]3CCO)nc12 [Dinaciclib] | 0.201 ± 0.018 |
| Cc1nc(-c2cn3c(n2)-c2ccc(-c4cnn(C(C)(C)C(N)=O)c4)cc2OCC3)n(C(C)C)n1 [Taselisib] | 0.444 ± 0.044 |
| C=CCNC1=C2C[C@@H](C)C[C@H](OC)[C@H](O)[C@@H](C)/C=C(\C)[C@H](OC(N)=O)[C@@H](OC)/C=C\C=C(/C)C(=O)NC(=CC1=O)C2=O | 0.408 ± 0.035 |
| COc1cccc2c1C(=O)c1c(O)c3c(c(O)c1C2=O)C[C@@](O)(C(=O)CO)C[C@@H]3O[C@H]1C[C@H](N)[C@H](O)[C@H](C)O1 [Doxorubicin] | 0.182 ± 0.039 |
| CC(C)C[C@H](NC(=O)[C@H](CCc1ccccc1)NC(=O)CN1CCOCC1)C(=O)N[C@@H](Cc1ccccc1)C(=O)N[C@@H](CC(C)C)C(=O)[C@@]1(C)CO1 [Carfilzomib] | 0.453 ± 0.025 |

Source: the supplement of paper PMC10723795
